Laboratory results reported in PubChem BioAssay (NCI).
Several values for one entry are separate records, joined by “and”; a condition that tells them apart may be missing. Identical values can stand only once. This is part of a sample that, as a whole, favours compounds with a hit. Of some 83,000 tested, about 20% had one in any assay.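 Treatment: one concentration, 48 hours, 96-well format. Scoring: percent growth, with anything below 10 considered active.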 Activity calls are given as the source filed them.

test system: ACHN renal; assay: NCI-60 one-dose screen, 48 h (100 = growth as untreated, 0 = no growth, -100 = all killed); conditions: 10 µM unless noted
Method: Growth inhibition of the ACHN human tumor cell line is measured as a screen for anti-cancer activity. Cells are grown in 96 well plates and exposed to the test compound for 48 hours. Compounds are tested at a single concentration, which is 10^-5 M for most compounds. The reported endpoint is percent growth (GI% or GIPRCNT), where numbers from 0 - 100% represent growth inhibition, and numbers from -100% - 0 represent cell death. For example, a value of 40 represents 60% growth inhibition. A value of 0 means no net growth occurred over the course of the experiment. A value of -40 indicates 40% of cells at the beginning of the experiment died by the end of the experiment. A value of -100 means all cells are dead at the end of the experiment.
NCI-60 Human Tumor Cell Lines Screen was performed using the standard one-dose NCI protocol, which is described in more detail at https://dtp.cancer.gov/discovery_development/nci-60/default.htm.
Compounds with GIPRCNT values below 10 were considered active. Activity score was based on GIPRCNT using the following formula: […]
Score is 0 for GIPRCNT values of 100 or above, 50 for GIPRCNT values of 0, and 100 for GIPRCNT values of -100.

| Structure (SMILES) | growth |
| --- | --- |
| CN1CCN(c2ccc3nc(-c4c(N)c5c(F)cccc5[nH]c4=O)[nH]c3c2)CC1 | 17.8% (inactive) and 18% (inactive) |
| O=C1OC(Oc2ccc(Br)cc2)(c2ccccc2)c2ccccc21 (stereo not given) | 83.6% (inactive) and 80.3% (inactive) |
| CN(Cc1ccccc1)Cc1ccccc1 | 108% (inactive) |
| NCCSC(C[N+](=O)[O-])c1ccccc1Cl (stereo not given) | 107% (inactive) |
| CCC(O)c1ccccc1 (stereo not given) | 107% (inactive) and 111% (inactive) |
| Cc1ccc(S(=O)(=O)NCN2C(=O)c3ccccc3C2=O)cc1 | 108% (inactive) |
| CCNC(=O)Nc1ccc(-c2nc3c(c(N4CCOC[C@@H]4C)n2)CCN(C2COC2)C3)cc1 | 34.6% (inactive) and 7.24% (active) |
| c1ccc(N(c2ccccc2)c2ccccc2)cc1 | 103% (inactive) |
| Nc1ccccc1SC1CC(=O)N(c2cccc3ccccc23)C1=O (stereo not given) | 97.5% (inactive) |
| O=C(c1ccc(Cl)cc1)C(NCCO)c1ccc(Cl)cc1 (stereo not given) | 120% (inactive) and 102% (inactive) |
| CCOC(=O)c1c(C)oc(C)c(C(=O)OCC)c1=O | 102% (inactive) and 105% (inactive) |
| CC1=C(/C=C/C(C)=C/C=C/C(C)=C/C=N/NC(=S)NC(=S)N/N=C/C=C(C)/C=C/C=C(C)/C=C/C2=C(C)CCCC2(C)C)C(C)(C)CCC1 | 38.9% (inactive) and 10.2% (inactive) |
| O=[N+]([O-])c1ccc(N/N=C\c2cc(Br)ccc2O)nc1 | 4.98% (active) and 10.6% (inactive) |
| OCCN1CCN(CCO)CC1 | 99.1% (inactive) and 98% (inactive) and 104% (inactive) |
| COc1cc(/C=N/Nc2nc3c([nH]2)c(=O)n(C)c(=O)n3C)ccc1O | 109% (inactive) |
| COc1ccc(Cn2c(NCCN=C(N)N)nc(=O)n(Cc3ccc(F)cc3)c2=O)cc1 | 97.7% (inactive) and 102% (inactive) |
| O=C(O)CCCCc1ccc([N+](=O)[O-])cc1 | 103% (inactive) and 98.5% (inactive) |
| CCN(CC)CCC(CNc1ccnc2cc(Cl)ccc12)c1ccc(OC)cc1 (stereo not given) | 37.5% (inactive) and 33.3% (inactive) |
| CCOc1ccc2nc3cc(N)ccc3c(N)c2c1 | 90% (inactive) and 83.7% (inactive) |
| Cn1c(SSc2ccc(-c3cccnc3)n2C)ccc1-c1cccnc1 | 119% (inactive) and 108% (inactive) |

| Structure (SMILES) | growth |
| --- | --- |
| CC(=O)Nc1cc(S(=O)(=O)O)cc2cc(S(=O)(=O)O)c(N=Nc3ccccc3)c(O)c12 | 106% (inactive) and 108% (inactive) |
| Cc1nn(-c2ccc(Cl)cc2)c2ncnc(N/N=C/c3ccccc3O)c12 | 16.5% (inactive) and 5.9% (active) |
| CCCCCCCCCCCCCCCc1cc(O)ccc1N | 90% (inactive) and 76.8% (inactive) |
| CCOc1ccc2c(S(=O)(=O)O)cccc2c1[N+](=O)[O-] | 103% (inactive) and 105% (inactive) |
| Oc1ccccc1/C=N\NC(=S)N/N=C/c1ccccc1O | 15% (inactive) and 10.8% (inactive) |
| O=CC(O)C(O)C(O)CO (stereo not given) | 98.7% (inactive) and 98.1% (inactive) |
| c1ccc2cc(C[n+]3ccn(Cc4ccc5ccccc5n4)c3)ccc2c1 | 86.3% (inactive) and 102% (inactive) |
| NS(=O)(=O)c1cc2c(cc1Cl)NC(C(Cl)Cl)NS2(=O)=O (stereo not given) | 96.7% (inactive) and 92.4% (inactive) |
| CNC(=O)c1cccnc1 | 104% (inactive) |
| Nc1ccc(N=Nc2ccc(S(=O)(=O)O)cc2)cc1S(=O)(=O)O | 99.8% (inactive) and 100% (inactive) |
| Oc1nc(NCCc2ccccc2)sc1/C=C1\C=Nc2ncccc21 | -12% (active) and 16% (inactive) |
| O=C(Nc1ccc(Br)cc1)c1cc(Br)ccc1O | 9.36% (active) and -2.71% (active) |
| Cn1c(=O)n(-c2ccc(C(C)(C)C#N)cc2)c2c3cc(-c4cnc5ccccc5c4)ccc3ncc21 | 5.22% (active) and 9.17% (active) |
| O=[N+]([O-])c1ccc2nc3c4ccccc4c4ccccc4c3nc2c1 | 57.3% (inactive) |
| CC1CCCC(=O)O1 (stereo not given) | 99.2% (inactive) and 100% (inactive) |
| CC1=C[C@H]2c3c(c(O)c(O)c4oc5cc(O)cc(O)c5c(=O)c34)[C@H](c3cc(O)c(O)c4oc5cc(O)cc(O)c5c(=O)c34)[C@H]2C(C)(C)C1 | 18.1% (inactive) and -7.12% (active) |
| NC(=O)NO | 96.9% (inactive) and 67.5% (inactive) |
| Cc1cccc(/C=C\C(=O)c2ccc(Cl)cc2)c1 | 102% (inactive) and 105% (inactive) |
| C#CCN(C)Cc1ccccc1 | 97.5% (inactive) and 105% (inactive) |
| O=c1c2ccccc2nc2n1Cc1nc3ccccc3c(=O)n1C2 | 95.6% (inactive) and 102% (inactive) |
